M1 antag = human M1 muscarinic receptor antagonists, primary screen, CHO-K1 cells, Fluo-8 calcium fluorescence, 1536-well | Muscarinic acetylcholine receptor M1 (Homo sapiens), P11229 | CHO-K1 hM1, ACh EC80 antagonist | hit rate 1.3% among 360,000 | inhibition, % at 3 µM;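 active = percent inhibition above its own plate's cutoff, namely the mean of that plate's compound wells plus 3 SD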;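 also: peak over basal fluorescence ratio during 140 s after agonist addition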
Target sequence (P11229 whole entry, looked up): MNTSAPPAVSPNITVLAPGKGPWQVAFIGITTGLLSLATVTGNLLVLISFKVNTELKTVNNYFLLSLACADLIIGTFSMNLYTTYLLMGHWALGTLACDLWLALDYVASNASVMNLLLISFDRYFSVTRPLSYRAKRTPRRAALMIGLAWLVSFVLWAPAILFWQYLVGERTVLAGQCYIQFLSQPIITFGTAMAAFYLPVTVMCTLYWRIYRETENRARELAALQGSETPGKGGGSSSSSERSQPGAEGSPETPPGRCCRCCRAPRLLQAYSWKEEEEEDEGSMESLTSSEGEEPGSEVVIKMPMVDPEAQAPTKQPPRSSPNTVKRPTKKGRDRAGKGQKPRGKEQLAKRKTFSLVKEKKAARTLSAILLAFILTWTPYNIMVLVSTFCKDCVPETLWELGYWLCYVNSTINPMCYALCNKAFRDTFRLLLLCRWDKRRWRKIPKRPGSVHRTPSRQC
CHRM1 agonist = human M1 muscarinic receptor agonists, primary screen, Fluo-8 calcium fluorescence, CHO-K1 cells, HTS; AID 588814, 2011; activation, % at 3 µM; Muscarinic acetylcholine receptor M1 (Homo sapiens), P11229; CHO-K1 hM1, agonist mode; 0% DMSO, 100% acetylcholine EC100; hit rate 0.33% among 360,000;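 active = activation above the run's mean compound activation plus 3 SD, cut at about 16% in these data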;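 also: peak over basal fluorescence ratio within a 140 s kinetic read after compound addition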
M1 PAM = human M1 muscarinic receptor positive allosteric modulators, primary screen, CHO-K1 cells, Fluo-8 calcium fluorescence, 1536-well | hit rate 0.088% among 360,000 | CHO-K1 hM1, ACh EC20; 0% = ACh EC20, 100% = maximal ACh | Muscarinic acetylcholine receptor M1 (Homo sapiens), P11229 | activation, % at 3 µM; in the data active = activation above about 19%, passing the limit was not always enough
CHO-K1 Ca ag = counter-screen for M1 agonists: effect in parental CHO-K1 cells | hit rate 0.48% among 360,000 | activation, % at 3 µM | Fluo-8 calcium fluorescence; scaled to maximal ATP response, vehicle zero; in the data active = activation above about 15%;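 also: untransfected CHO-K1 host cells lacking M1 receptor as counterscreen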
CHO-K1 Ca antag = M1 antagonist counterscreen hit in parental CHO-K1 cells. AID 602250. hit rate 0.6% among 360,000. inhibition, % at 3 µM. ATP-induced calcium, Fluo-8 fluorescence;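 active = inhibition above a per-plate cutoff, the plate's mean sample inhibition plus 3 SD, cut at about 24% in these data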
M1 PAM parental = nonselective calcium activators in parental CHO-K1 cells, primary screen, counter-screen for M1 PAM project, cell-based, Fluo-8 calcium fluorescence, full deck, 1536-well | ATP EC20; 0% at ATP EC20, 100% at ATP max | activation, % at 3 µM | AID 602247, 2012 | hit rate 0.02% among 360,000;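 active = activation above the run cutoff, the mean activation of all test compounds plus 3 SD, cut at about 40% in these data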;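 also: peak over basal fluorescence ratio in a 140 s read after ATP addition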
Of the large screens only hits and unclear results are named; the others gave an inactive call. Shown are actives, neighbours in structure and some others; about 2.3% of the full set was active somewhere.

NS(=O)(=O)c1ccc(CCNS(=O)(=O)c2ccc(Cl)cc2)cc1	M1 antag 101
COC(=O)c1cccc(NC(=S)Nc2cc(Cl)ccc2OC)c1	none
Cc1ccc(S(=O)(=O)N2C[C@@H]3CCCC[C@@H]3[C@@H](C)[C@H]2c2cn(Cc3ccccc3)c3ncccc23)cc1	M1 PAM 29
CCC(=O)c1ccc(OCC(=O)Nc2cccc(S(=O)(=O)N3CCCCCC3)c2)cc1	M1 antag 47.4, CHO-K1 Ca ag 18.4, CHO-K1 Ca antag 35.5
CCC(C)NC(=O)CSc1ccc(NC(C)=O)cc1 (stereo not given)	none
CCCCN(C(=O)c1ccco1)C1CCS(=O)(=O)C1 (stereo not given)	none
O=C(c1cccc(C(F)(F)F)c1)C1CCCN(Cc2cccn2-c2ncccn2)C1 (stereo not given)	none
OC(CN1CCOCC1)Cn1cnc2ccccc21 (stereo not given)	none
CC(=O)c1cccc(NC(=O)C(C)OC(=O)c2cccc(S(=O)(=O)N3CCN(C)CC3)c2)c1 (stereo not given)	M1 antag 70.8, CHRM1 agonist 67.6
Cc1c(CCOC(=O)c2ccccc2)sc[n+]1CC(=O)c1ccc(Br)cc1	M1 antag 77
Cc1ccccc1NC(=O)c1ccccc1N(C)S(=O)(=O)c1ccccc1	none
Cc1ccc(NC(=O)c2cc(S(=O)(=O)N3CCCCC3)ccc2N2CCOCC2)cc1S(=O)(=O)N(C)C	none
CCc1nc2c(OCCOc3ccc(F)cc3)cccn2c1N(C)C(=O)c1ccc(C)cc1	none
CC(OC(=O)C1CC2CCCC(C1)C2=O)C(=O)Nc1cccc([N+](=O)[O-])c1 (stereo not given)	none
CCOC(=O)C1CCN(C(=O)c2cc(S(=O)(=O)N3CCOCC3)ccc2C)CC1	none
COc1ccc(-c2csc(NC(=O)c3ccccc3NS(=O)(=O)c3ccc(F)c(F)c3)n2)cc1	M1 antag 43, CHO-K1 Ca ag 15
CN(CC(=O)Nc1ccc(F)c(F)c1F)C(=O)C1(c2ccccc2)CC1	CHO-K1 Ca antag 24.5
CC(C)C(=O)Nc1ccc(C(=O)Nc2ccc(S(=O)(=O)N3CCOCC3)cc2)cc1	none
Cc1ccc2nc(SCC(=O)NCc3ccc4c(c3)OCO4)nc(=O)n2c1	CHO-K1 Ca antag 26
Cc1cc(C)n(CC(=O)N2c3ccccc3Sc3ccc(C(F)(F)F)cc32)n1	M1 antag 62.1
CCOc1ccc(N(CC(=O)Nc2ccc(C)c(Cl)c2)S(C)(=O)=O)cc1	none
Cn1c(Cc2ccccc2)nnc1SCC(=O)c1ccc(Br)s1	M1 antag 22
CCC(=O)Nc1nnc(SCCN2CCOCC2)s1	M1 antag 33
O=C(OCCOc1ccc(Cl)cc1)c1cc(S(=O)(=O)N2CCCCC2)ccc1N1CCOCC1	none
O=C(Nc1ccc(N2CCOCC2)cc1)c1cccc(S(=O)(=O)N2CCCCCC2)c1	none
O=C(NC(c1cccnc1)C(F)(F)F)c1cc(COc2ccc3c(c2)CCCC3)on1 (stereo not given)	M1 antag 42.3, CHO-K1 Ca antag 27.2
CC(=O)ON1C(C)(C)Cc2noc(N)c2C1(C)C	none
COc1ccc(C(=O)Nc2cccc(C)c2)cc1S(=O)(=O)N1CCOCC1	none
CC1CCCC(NC(=O)CN2C(=O)c3cccnc3Oc3ccc(Cl)cc32)C1C (stereo not given)	none
Cn1c(=O)c2c(ncn2CC(=O)Nc2ccc(N3CCOCC3)cc2)n(C)c1=O	CHO-K1 Ca antag 25
O=C(CSc1nc2[nH]ncc2c(=O)n1-c1ccccc1)NCCc1ccccc1	CHO-K1 Ca ag 17
CCCCCCn1c(CN2CCN(CCO)CC2)nc2c1c(=O)n(C)c(=O)n2C	CHO-K1 Ca antag 24
O=C(Nc1cccc(S(=O)(=O)N2CCCCC2)c1)c1ccccc1NS(=O)(=O)c1ccc(F)cc1	none
COc1ccc(CCNC(=O)c2ccc3c(=O)n4c(nc3c2)CCC4)cc1OC	none
Cc1ccccc1C(=O)N1CCN(c2ccc(NC(=O)c3ccc4c(c3)OCCO4)cc2)CC1	CHO-K1 Ca ag 19
COc1ccc(-n2ccnc2SCC(=O)NCc2ccco2)c(OC)c1	none
O=C(c1ccccc1)C1CCN(C(=O)c2c(F)cccc2F)CC1	none
CCn1c(SCC(=O)Nc2ccc(N(C)C)cc2)nnc1-c1ccco1	none
CC(Oc1ccc(C(=O)c2ccccc2)cc1)C(=O)Nc1ccc(S(N)(=O)=O)cc1 (stereo not given)	CHO-K1 Ca ag 18
CCN1/C(=c2/s/c(=C3/C(=O)N(c4ccccc4)N=C3C)n(CC)c2=O)C=Cc2ccccc21	none
Cc1ccc(N(C(=O)CS(=O)CC(=O)Nc2ccc(F)cc2)C(C)C(=O)NC(C)(C)C)cc1 (stereo not given)	none
Cc1c(C(=O)N2CCN(c3ccccc3)CC2)oc2c1C(=O)CC(C)(C)C2	M1 antag 30
O=C(CCCN=C1NS(=O)(=O)c2ccccc21)OCC(=O)c1ccc(F)cc1	CHRM1 agonist 22
COc1ccc(-c2csc(Nc3ccc(S(=O)(=O)Nc4cc(OC)nc(OC)n4)cc3)n2)cc1	none
CN(C)c1ccc(CNn2cnnc2SCC(=O)NC(C)(C)C)cc1	M1 antag 42.0
Cc1cc(Br)ccc1OCCCCN1CCC(C)CC1	M1 antag 53
O=C(CNC(=S)NC(=O)c1ccc(Cl)cc1)c1ccccc1	M1 PAM 32.0
CC(C(=O)NCC1(c2ccccc2)CCCC1)N1CCCC1 (stereo not given)	M1 antag 97
CCn1c(SCC(=O)NC2CC2)nnc1-c1csc(C)c1	none
CCOc1ccc(-n2c(SCC(=O)N3CCC(C(=O)O)CC3)nc3ccccc3c2=O)cc1	none
CC12CN3CC(C)(CN(C1)C3c1ccc3c(c1)OCO3)C2O (stereo not given)	CHO-K1 Ca antag 100
COc1ccc(NC(=O)c2cc3c(s2)CCC(C)C3)cc1S(=O)(=O)N1CCOCC1 (stereo not given)	CHO-K1 Ca antag 25
CC(C)c1ccc(CN2CCC2(C)C(=O)Nc2ccc3c(c2)OCO3)cc1 (stereo not given)	CHO-K1 Ca ag 17
CCN(CC)CC#CCC(O)(c1ccccc1)c1ccc(Br)cc1 (stereo not given)	M1 antag 92
COc1ccc(-c2cnc3c(NC(C)=O)cc(-c4cc(F)ccc4OC)cn23)cc1OC	CHRM1 agonist 17
Cc1ccc(N/N=C(\C#N)C(N)=S)c(C)c1	none
CCOC(=O)CN1C(=O)NC(C)(c2ccc(OC(F)F)cc2)C1=O (stereo not given)	none
O=C(NCCN1CCNC1=O)C1CCC(=O)N(Cc2cccc(C(F)(F)F)c2)C1 (stereo not given)	none

From PubChem
